From PubChem BioAssay AID488969 (Vanderbilt High Throughput Screening Facility, 2010)
In all, about 110,000 compounds were measured (“z-score”: median about -0.1, highest 2% from about 2 on). This excerpt belongs to a sample that is enriched for the highest values. Calls of active or inactive are those of the source.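 How the source made its calls: active means z-score in the third read window above 3 or below -3; inactive means the rest.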

These compounds were tested against Metabotropic glutamate receptor 8 (Rattus norvegicus) (UniProt P70579) (assay: mGluR8 Gi/Go-coupled signaling modulation – cell-based, rat, thallium flux, HTS, primary screen (AID 488969)). Details: HEK293 rat mGluR8, GIRK (G protein-gated inwardly rectifying potassium channel) thallium flux, FluoZin2; at 10 µM; stronger effect = higher value; submaximal glutamate (EC20) added with thallium.
Chain of Metabotropic glutamate receptor 8 (Rattus norvegicus) (P70579 whole entry, looked up): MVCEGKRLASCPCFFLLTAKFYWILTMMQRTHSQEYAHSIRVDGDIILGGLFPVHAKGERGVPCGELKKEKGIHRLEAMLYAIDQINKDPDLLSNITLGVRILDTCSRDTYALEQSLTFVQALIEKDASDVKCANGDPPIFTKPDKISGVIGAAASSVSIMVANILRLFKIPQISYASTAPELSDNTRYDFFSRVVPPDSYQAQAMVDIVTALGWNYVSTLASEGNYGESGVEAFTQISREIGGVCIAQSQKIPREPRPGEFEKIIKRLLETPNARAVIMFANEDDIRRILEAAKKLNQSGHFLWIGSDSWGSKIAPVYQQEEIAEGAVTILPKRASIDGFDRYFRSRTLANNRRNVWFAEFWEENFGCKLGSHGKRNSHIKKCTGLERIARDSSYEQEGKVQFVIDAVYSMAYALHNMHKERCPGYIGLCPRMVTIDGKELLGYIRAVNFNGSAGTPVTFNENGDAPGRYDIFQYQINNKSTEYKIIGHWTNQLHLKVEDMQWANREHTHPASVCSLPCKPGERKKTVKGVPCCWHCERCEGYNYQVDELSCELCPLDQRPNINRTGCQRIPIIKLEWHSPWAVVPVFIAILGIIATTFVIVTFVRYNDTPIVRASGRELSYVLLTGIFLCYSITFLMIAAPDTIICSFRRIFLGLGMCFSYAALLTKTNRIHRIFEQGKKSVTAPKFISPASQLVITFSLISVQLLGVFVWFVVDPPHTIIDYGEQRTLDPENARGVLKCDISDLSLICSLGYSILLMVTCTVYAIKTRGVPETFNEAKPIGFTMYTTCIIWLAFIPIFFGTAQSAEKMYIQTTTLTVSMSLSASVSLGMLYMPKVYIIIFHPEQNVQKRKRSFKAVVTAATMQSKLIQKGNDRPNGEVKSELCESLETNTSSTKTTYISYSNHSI
`Cc1nnc(NC(=O)CCC(=O)NCc2cccs2)s1` gave a z-score of -0.0957. Work on `C=CCn1c(COc2ccc(Cl)cc2)nnc1SCC(=O)N/N=C/c1cccc(O)c1` yielded a z-score of -0.279. Compound `COC(=O)c1cc(OC)c(OC)cc1NCC(=O)Nc1ccc(OC)c(OC)c1` has a z-score of -0.419. `N#Cc1nc(Cc2ccccc2)oc1N1CCN(c2cccc(Cl)c2)CC1` was tested, and the z-score was 0.287. With `O=C(CN1CCC(n2nnc3cc(F)ccc32)CC1)N1CCc2ccccc2C1` the z-score was -0.899. In the case of `O=C(c1ccc2c(=O)n(C3CCCC3)c(=S)[nH]c2c1)N1CCc2ccccc21`, the z-score is reported as 9.93 (active). For `CC(C)Cn1c(-c2csc3c2CCCC3)n[nH]c1=S`, the z-score was -1.59. `CC(CNC(=O)c1cc(Cl)ccc1[N+](=O)[O-])NC(=O)c1cc(Cl)ccc1[N+](=O)[O-]` (centres undefined) gave a z-score of -0.0709. `Cc1nn(CC(=O)Nc2cccc(S(N)(=O)=O)c2)c(C)c1[N+](=O)[O-]` was tested, and the z-score was -0.212. With `COC(=O)CCc1c(C)c(C#N)c2nc3ccccc3n2c1N1CCCC1` the z-score was -0.478. `Cn1c(-c2sc3cc(C(F)(F)F)cnc3c2-c2ccccc2)n[nH]c1=S` gave a z-score of 1.26. Compound `Cc1cc([N+](=O)[O-])cc(C)c1OCC(=O)N/N=C/c1ccc(OC(=O)c2ccccc2Br)cc1` has a z-score of 2.41. Work on `COC(=O)COc1cccc(NC(=O)c2cccs2)c1` yielded a z-score of -0.153. `CC1CCN(S(=O)(=O)c2ccc(NC(=O)CN3CCCC(C)C3)cc2)CC1` (centres undefined) showed a z-score of 0.282. With `CC(C)c1c(O)nc(SCC(=O)N2CCOCC2)[nH]c1=O` the z-score was -0.357. Work on `COc1ccc(CCNC(=O)CSc2nnc(CNC(=O)c3ccco3)o2)cc1OC` yielded a z-score of 0.382. Work on `COc1cc(N)ccc1NC(=O)c1cccs1` yielded a z-score of -0.15. `O=C(NNc1ncc(C(F)(F)F)cc1Cl)c1c(Cl)cccc1Cl` gave a z-score of 0.951. `COc1ccccc1Nc1nc2nonc2nc1N1CCCCC1C` (centres undefined) was tested, and the z-score was -0.202. With `CN(C(=O)Nc1ccc(Cl)cc1Cl)[C@H]1c2cc(Br)ccc2OC[C@H]1CO` the z-score was -0.211. Work on `O=C(COC(=O)c1ccccc1NC(=O)c1ccccc1)c1ccc([N+](=O)[O-])cc1` yielded a z-score of -0.202. With `Cc1cccc(NC(=O)COC(=O)c2ccc3c(=O)n4c(nc3c2)CCC4)c1` the z-score was 2.19. `COc1ccc(NC(=S)NCc2ccco2)cc1` was tested, and the z-score was -0.0213. For `Cc1cccc(N2C(=O)CS/C2=N\NC(=O)c2ccc(Cl)cc2)c1C`, the z-score was 3.96 (active). For `CC(=O)N1CCN=C1SCc1ccccc1`, the z-score was -0.898. Compound `O=C(Nc1cc(C(F)(F)F)ccc1F)C1CCC1` has a z-score of 0.411. With `Cc1cccc(N2CCN(C(=O)Cn3sc4nc(C)cc(C)c4c3=O)CC2C)c1` (centres undefined) the z-score was 0.149. For `O=C(c1ccco1)N1CCN(S(=O)(=O)c2ccc(S(=O)(=O)NC3CC3)cc2)CC1`, the z-score was -0.31. `CC(NC(=O)C1CCCCC1)C(=O)NC1=NCCS1` (centres undefined) gave a z-score of 0.00509. `COc1ccccc1C(c1nnnn1CCc1ccccc1)N1CCN(c2ccccc2)CC1` (centres undefined) showed a z-score of -0.00308. With `Cc1ccccc1N=C1NC(=O)CS1` the z-score was 0.516. With `O=C(NCc1ccc(F)cc1)c1cnc2n(c1=O)CCS2` the z-score was 2.18. With `CN1CCc2nc(SCc3ccc(Cl)cc3)c(C#N)c(-c3cccs3)c2C1` the z-score was 0.101. `COC(=O)c1ccc(NC(=O)CNCc2ccncc2)cc1` showed a z-score of -0.143. Compound `CCOC(=O)CSc1n[nH]c(NC(=O)c2cccc(C)c2)n1` has a z-score of 2.67. Work on `Cc1ccc(S(=O)(=O)N2C(=O)C(c3ccccc3)SC2=Nc2ccccc2)cc1` (centres undefined) yielded a z-score of 0.00767. `Cc1c(C(N)=O)sc2ncn(CC(=O)OC(C)C)c(=O)c12` gave a z-score of 0.619. Work on `Cc1cc(C)cc(NS(=O)(=O)c2ccc3[nH]c(=O)[nH]c3c2)c1` yielded a z-score of 0.711. `CCOC(=O)c1c(NC(=O)C2CCCN(S(=O)(=O)c3ccccc3)C2)sc2c1CCCC2` (centres undefined) gave a z-score of 0.269. In the case of `CC1Cc2ccccc2N1C(=O)CCNS(=O)(=O)c1ccc2c(c1)CCC(=O)N2` (centres undefined), the z-score is reported as -0.0721. In the case of `COc1ccc(CSc2nc3ccccc3[nH]2)cc1`, the z-score is reported as 0.53. With `OC(COc1ccc(OCc2ccccc2)cc1)CN1CCCCC1` (centres undefined) the z-score was 2.76. `COc1ccc(C)cc1NC(=O)C(=O)NNC(=O)c1ccco1` was tested, and the z-score was 4.89 (active). `COc1ccccc1N1CCN(S(=O)(=O)c2ccccc2F)CC1` showed a z-score of -0.52. In the case of `CCn1c(-c2c[nH]c3ccccc23)n[nH]c1=S`, the z-score is reported as -0.0356. With `O=C(CC1Nc2ccccc2NC1=O)NCCCN1CCCCCC1` (centres undefined) the z-score was 2.07. For `O=C(NCC1COc2ccccc2O1)c1ccccc1` (centres undefined), the z-score was 0.298. `CC(C)c1nc(-c2ccccc2)c(-c2ccccc2)[nH]1` showed a z-score of -0.0702. In the case of `Cc1ccc(C(=O)NN(C)c2nc3ccccc3nc2C(F)(F)F)cc1`, the z-score is reported as 0.198. `COc1ccc(S(=O)(=O)CCc2nnc(NC(=O)c3cccs3)s2)cc1` was tested, and the z-score was -0.075. For `Cc1cccc(C(=O)N2CCC(Cc3ccccc3)CC2)c1[N+](=O)[O-]`, the z-score was 8.23 (active). Work on `COc1ccc(/C=C/C(=O)NC(=S)NN2CCCCC2c2cccnc2)cc1` (centres undefined) yielded a z-score of 0.454. `CC(C)(C)NCCCCOc1ccc(F)cc1` showed a z-score of 2.98. Compound `CC(=O)c1c(N)[nH]c(-c2ccccc2)nc1=S` has a z-score of 1.28. For `COc1ccc(C(CC(=O)O)NC(=O)c2sc3ccccc3c2Cl)cc1` (centres undefined), the z-score was -0.476. Work on `COc1ccnc(N2CCN(c3ccccc3)CC2)c1C#N` yielded a z-score of 0.0026. `O=C(Nc1cc(Cl)ccc1N1CCCCC1)c1cccs1` showed a z-score of -0.311. For `COC(=O)c1ccccc1NC(=S)N(Cc1ccc2c(c1)OCO2)Cc1cc2cc(OC)ccc2[nH]c1=O`, the z-score was -0.529. With `Cc1cc(Cl)ccc1NC(=S)NCc1ccccc1Cl` the z-score was 0.000558. `CNc1nc2ccccc2n1/N=C/c1cccc(OC)c1OC` was tested, and the z-score was -1.51. `Cc1cccc(C(=O)N2c3ccccc3C(=O)OC2c2ccc3c(c2)OCO3)c1` (centres undefined) gave a z-score of -0.842. `CCN(/C=N/c1sc2c(c1C#N)CCCCC2)CC` gave a z-score of -0.292. `N#C/C(=C\c1c(N2CCC(C(N)=O)CC2)nc2ccccn2c1=O)C(=O)NCc1ccco1` was tested, and the z-score was -0.0915. `CC(=O)N1CN(C2CC(C)(C)NC(C)(C)C2)Cc2c1sc1c2CCCC1` was tested, and the z-score was 0.426. `COc1cccc(-c2nnc(SCc3nc4ccccc4s3)n2C)c1` gave a z-score of -0.34. Work on `CC(C)c1ccc(S(=O)(=O)c2n[nH]n3c2nc(=O)c2ccccc23)cc1` yielded a z-score of 2.66. `CC(C)(C)c1cc(NC(=O)COC(=O)c2ccc3c(=O)n4c(nc3c2)CCC4)n(-c2ccccc2)n1` gave a z-score of -0.264. `CCCn1c(C)cc(=O)c2cc(NC(=O)c3cnccn3)ccc21` gave a z-score of -0.106. For `O=S(=O)(NCC1CCCO1)c1ccc(S(=O)(=O)N2CCc3ccccc3C2)cc1` (centres undefined), the z-score was 0.1. `CC1=NN(C(=O)c2ccc(C)cc2)C(O)(C(F)(F)OC(F)(F)F)C1` (centres undefined) was tested, and the z-score was -0.0203. In the case of `CCNS(=O)(=O)c1cc(S(C)(=O)=O)ccc1Cl`, the z-score is reported as 8.32 (active). With `CC1(C)Cc2ccccc2-c2nnc(SCC(=O)N3CCN(c4ccccc4)CC3)n21` the z-score was 3.2 (active). In the case of `Nc1nc2n(n1)C(c1ccco1)CC(c1ccc(F)cc1)N2` (centres undefined), the z-score is reported as 0.268. Compound `Cc1cc(C)cc(NC(=O)CSc2nc3[nH]ncc3c(=O)[nH]2)c1` has a z-score of -0.54. With `Cc1ccccc1C(=O)Nc1nc(=S)ss1` the z-score was 2.56. For `CCn1c(Cc2ccc(OC)cc2)nnc1SCC(=O)N1CCN(c2ccccc2)CC1`, the z-score was 0.352. With `O=C(NC(=S)Nc1ccccc1Cl)c1csnn1` the z-score was 11.5 (active). `Cc1cccc(NCc2ccccc2O)c1C` showed a z-score of 0.825. Compound `CC1Cc2nc(SCC(=O)N3CCN(c4ccccc4)CC3)n(CCc3ccccc3)c(=O)c2S1` (centres undefined) has a z-score of -1.13. `CCOC(=O)c1ccc(NC(=S)N2CCN(Cc3ccccc3)CC2)cc1` gave a z-score of -0.2. Work on `CCCCNC(=S)N/N=C/C1=CCC2CC1C2(C)C` (centres undefined) yielded a z-score of 1.99. Compound `Cc1ccc(C(=O)NC(=S)Nc2ccc(Oc3ccc(Cl)cc3)cc2)cc1` has a z-score of 0.157. Compound `FC(F)Sc1ccc(NC(=S)NC2CCC(NC(=S)Nc3ccc(SC(F)F)cc3)CC2)cc1` (centres undefined) has a z-score of -0.2. For `CCOC(=O)CN1NC2(CCCCC2)NC1=S`, the z-score was 0.284. In the case of `COc1ccc(NC(=S)Nc2ccc3nc(C)c(C)nc3c2)cc1`, the z-score is reported as -0.104. Work on `O=C(O)/C=C\C(=O)Nc1ccccc1F` yielded a z-score of 0.0594. Work on `Cc1ccc(CSc2ncnc3c2cnn3-c2ccccc2)cc1` yielded a z-score of 0.333. `Cc1cccnc1NC(=O)Nc1cccs1` gave a z-score of -0.232. `NC1=NC(=O)/C(=C\c2cccs2)S1` showed a z-score of -0.0766. With `CSC1=N/C(=C\c2ccc(C)cc2)C(=O)S1` the z-score was -0.344. `Cc1ccc(NC(=O)N2CCC(C(N)=O)CC2)cc1` gave a z-score of 0.0373. `Cc1c(-n2c(=S)[nH]c3ccccc3c2=O)c(=O)n(-c2ccccc2)n1C` gave a z-score of 0.153. With `O=C(Nc1ccc2oc(-c3ccccc3)nc2c1)C1CCCO1` (centres undefined) the z-score was -0.123. `C=CCN1C(=O)/C(=C2/Sc3ccccc3N2C)SC1=Nc1ccccc1C` was tested, and the z-score was -0.792. `CCCCCCN1N=C(C)C(C(=O)c2ccc(Cl)cc2)C1=O` (centres undefined) gave a z-score of 0.521. `COc1ccccc1NC(=O)CS(=O)(=O)c1cccc2nsnc12` was tested, and the z-score was 1.99. With `CC1(C)CC(=O)C=C(NCc2ccco2)C1` the z-score was -0.0748. Compound `COc1ccc(-n2c(C)nc3cc(C(=O)NCc4ccco4)ccc32)cc1` has a z-score of 2.54. In the case of `CC1CCCN(Cc2cccc(Oc3ccccc3)c2)C1` (centres undefined), the z-score is reported as 6.29 (active). For `CNc1ccc(Br)cc(C(=O)/C=C/c2ccc(OC)cc2OC)c1=O`, the z-score was -0.255. `Cc1cc(NC(=O)CSc2nc(C3CC3)nc3sc4c(c23)CCC(C)C4)no1` (centres undefined) showed a z-score of 0.482. In the case of `C=CCn1c(-c2ccc(OC)cc2)csc1=Nc1c(C)n(C)n(-c2ccccc2)c1=O`, the z-score is reported as -0.422. For `O=C(NC(=S)NCCN1CCOCC1)c1ccc(F)cc1`, the z-score was -0.084. `CC(C)Cn1c(N)c(C(=O)CSc2ccccc2)c(=O)n(C)c1=O` was tested, and the z-score was -0.216.
